Bioassay records: PubChem BioAssay, NMMLSC
GSH fluor: compound fluoresces at 488/530 nm on GSH beads; GSH beads flow cytometry, compound fluorescence 488/530 nm; hits give high values; fluorescence (KMESF) at 10 µM; hit rate 0.25% among 190,000; in the data active = fluorescence above about 89;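 note: glutathione beads carrying GST-tagged Bcl family fusion proteins plus one bare bead set; values are compound well signal with DMSO vehicle wells as background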
RGS7-Gao reg: human RGS7-Galphao interaction regulation. P09471. Multiplexed bead flow cytometry, RGS7-Galphao binding; actives lie on both sides. binding response (% of control), % at 10 µM. hit rate 0.35% among 220,000. AID 1439; in the data active = binding response below about 49% or above about 150%; inconclusive = no clear call, values can overlap the other calls; inactive = in between;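 note: fluorescent Galphao held in activated GDP-AlF4 state binding bead-coupled RGS7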
RGS16-Gao HTS: modulates binding between human RGS16 and Galphao. O15492+P09471. bead-based flow cytometry RGS16-Galphao binding, fluorescence; actives lie on both sides. binding response (% of control), % at 10 µM. hit rate 0.38% among 220,000. AID 1441; call rule not given here;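 note: Galphao activated by GDP with aluminum fluoride before binding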
Target sequence (O15492 whole entry, looked up): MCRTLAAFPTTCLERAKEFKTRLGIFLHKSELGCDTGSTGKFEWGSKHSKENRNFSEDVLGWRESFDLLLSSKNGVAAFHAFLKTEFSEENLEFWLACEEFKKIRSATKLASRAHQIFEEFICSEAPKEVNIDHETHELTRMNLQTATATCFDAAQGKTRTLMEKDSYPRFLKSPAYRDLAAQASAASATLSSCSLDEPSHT
Target sequence (P09471 whole entry, looked up): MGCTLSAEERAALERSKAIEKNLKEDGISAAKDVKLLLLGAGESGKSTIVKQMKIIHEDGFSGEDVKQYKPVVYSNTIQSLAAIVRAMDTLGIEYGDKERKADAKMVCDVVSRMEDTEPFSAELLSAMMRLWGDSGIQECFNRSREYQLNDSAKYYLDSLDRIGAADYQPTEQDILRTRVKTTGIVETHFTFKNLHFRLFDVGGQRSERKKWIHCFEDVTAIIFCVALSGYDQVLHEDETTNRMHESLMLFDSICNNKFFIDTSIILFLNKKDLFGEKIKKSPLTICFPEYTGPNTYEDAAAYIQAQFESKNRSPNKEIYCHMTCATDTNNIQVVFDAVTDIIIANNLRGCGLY
RGS4-Gao reg: modulates binding of RGS4 to human Galphao; binding response (% of control), % at 10 µM; Multiplexed bead flow cytometry; actives lie on both sides; hit rate 0.33% among 220,000; in the data active = binding response below about 49% or above about 150%; inactive = in between;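 note: fluorescent Galphao activated with aluminum fluoride binding bead-coupled RGS4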
RGS8-Gao reg: regulators of human RGS8-Galphao interaction; P09471; multiplexed bead flow cytometry, RGS8-Galphao binding; actives lie on both sides; response (percent of control binding), % at 10 µM; hit rate 0.34% among 220,000; in the data active = response below about 60% or above about 140%; inactive = in between;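 note: Galphao activated as the GDP aluminium fluoride complex binding bead-coupled RGS8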
Avidin fluor: avidin bead compound fluorescence profile; Avidin beads, compound fluorescence 488/530 nm, flow cytometry; hits give high values; fluorescence (KMESF) at 10 µM; hit rate 0.38% among 220,000; AID 1775; in the data active = fluorescence above about 47
Active calls of the source: *; ? = inconclusive; · = no result given; + = active, no number; ! = repeats disagree; [ ] = dose if it differs, or a comment. An excerpt weighted towards active compounds, which were near 1.2% of everything screened.

SMILES	GSH fluor	RGS7-Gao reg	RGS16-Gao HTS	RGS4-Gao reg	RGS8-Gao reg	Avidin fluor
NC(=S)NNC(=O)c1cccc(Br)c1	19	100	104	105	102	29
COc1ccccc1CNC(=O)Cn1cnc2ccccc2c1=O	234*	122	166	131	123	6
Cc1cccc(-n2nnnc2SCC(=O)c2cc(C)n(CC3CCCO3)c2C)c1 (stereo unspecified)	263*	99	101	100	98	6
Cc1ccc(NS(=O)(=O)c2cccc(C(=O)Nc3c(C)n(C)n(-c4ccccc4)c3=O)c2)cc1	·	?	99	101	100	6
CC(C)(C)N1CC(OC(N)=O)C1	·	?	101	102	100	9
Cc1noc(C)c1COC(=O)CCCc1c[nH]c2ccccc12	258*	84	90	82	94	6
CC(Oc1ccc(Cl)cc1Cl)c1nc(-c2ccc(NC(=O)c3ccncc3)cc2)no1 (stereo unspecified)	97*	96	101	102	94	4
CN1CC(=O)N(CC(=O)NCc2ccc3c(c2)OCO3)C1=O	283*	100	106	102	105	8
O=C(c1ccc(CN2CCOCC2)cc1)N1CCC(Cc2ccccc2)CC1	23	135	107	114	102	91*
CC(=O)Oc1ccc2c(c1)Oc1cc(OC(C)=O)ccc1C21OC(=O)c2ccccc21	200*	628*[activator]	888*[activator]	581*[activator]	165*[activator]	399*
O=c1[nH]c(CSc2nc3ccccc3o2)nc2c1cnn2-c1ccccc1	255*	101	106	101	103	8
Cc1nc2cc(C(=O)OCC(=O)Nc3cccc(Cl)c3)ccc2n1-c1ccccc1	11	100	99	100	100	11
Cc1nc(N2CCOCC2)c(C#N)c(C)c1Br	260*	102	101	103	100	7
COC(=O)c1sc(-c2ccc(Cl)cc2)cc1N	·	?	100	104	101	3
N=C(N)c1ccc(/C=C/c2ccc(C(=N)N)cc2O)cc1	·	?	105	108	103	15
CN(C)S(=O)(=O)c1cccc(C(=O)OCC(=O)Nc2sccc2C#N)c1	33	-17*	-63*	-59*	21*	-4
CCCCOc1ccc(C2=NNC(=O)CC2)cc1	13	100	103	100	98	11
COc1ccc(N2CCN(CC(=O)NCc3ccccc3)CC2)cc1	18	102	101	98	99	9
O=S(=O)(Nc1ccc(Cc2ccncc2)cc1)c1ccc(Br)cc1	20	15*	1.0*	22*	12*	-2
O=C1NC(=O)C(CC(=O)N(c2ccccc2)C2(C(=O)NC3CCCC3)CCCCC2)N1 (stereo unspecified)	29	111	102	102	101	52*
CCOc1ccc(S(=O)(=O)Nc2ccc(C(=O)N/N=C(\C)c3ccc(-n4ccnc4)cc3)cc2)cc1	27	143	162	145	112	50*
Cc1cccc(OCc2nnc(SCC(=O)NCCc3ccccc3)o2)c1	243*	104	102	99	100	10
CC(C)=CCC(C)(C)C1OCCN1C(=O)Nc1ccccc1 (stereo unspecified)	258*	103	109	102	101	8
O=C(NCCC1=CCCCC1)c1ccc(Cl)cc1	17	101	105	102	100	11
O=C(Nc1ccc(S(=O)(=O)N2CCCC2)cc1)C1CCCN1C(=O)c1cccs1 (stereo unspecified)	14	104	103	102	105	12
SMILES	GSH fluor	RGS7-Gao reg	RGS16-Gao HTS	RGS4-Gao reg	RGS8-Gao reg	Avidin fluor
CCN(CC)CCNC(=O)c1ccccc1C(=O)c1ncc[nH]1	19	139	112	113	106	107*
Cc1cc(Nc2ccccc2)c2c([N+](=O)[O-])ccc(C)c2n1	7	98	104	103	101	3
Cc1nnc(NC(=O)C2CCN(S(=O)(=O)c3ccc(Cl)cc3)CC2)s1	14	100	104	96	100	10
COc1cccc(OC)c1C(=O)NC(=S)Nc1ccc2oc(=O)ccc2c1	10	102	100	101	103	12
O=C(Nc1ccc(-c2nc3ccccc3[nH]2)cc1)c1ccc2c(c1)OCO2	15	100	98	99	101	10
CC1=C(C(=O)OCc2ccccc2)C(c2ccsc2)C(C#N)=C(N)O1 (stereo unspecified)	23	94	48	90	80	5
Cc1cccc(-c2c3c(=O)n(C)c(=O)n(C)c3cn2CC2CCCO2)c1 (stereo unspecified)	261*	99	87	84	93	6
O=C(CCSCc1ccc(Cl)cc1)NCCc1ccccc1	11	97	93	103	97	12
CC(C)Cn1cnc2c(c(-c3ccccc3)c(-c3ccccc3)n2Cc2ccco2)c1=N	251*	102	106	106	102	8
Cc1cccc(/C=N/NC(=O)Cn2nnnc2N)n1	·	?	105	104	102	9
COc1ccc(NC(=O)COC(=O)[C@@H](NC(=O)c2c(F)cccc2F)C(C)C)cc1	13	164*[activator]	142	150*[activator]	142*[activator]	12
Cc1cc(=O)[nH]c(N/N=C/c2ccc(OC(=O)c3cccnc3)cc2)n1	8	98	110	102	104	25
Cc1sc2ncnc(Nc3ccccc3)c2c1C	13	138	106	108	99	92*
Cc1cccc(NC(=O)CSc2nnc(-c3ccc(S(=O)(=O)N4CCOCC4)cc3)n2C)c1	12	116	103	105	101	68*
CN1C(=O)CS/C1=N\NC(=O)COc1cccc2cccnc12	14	97	96	99	100	8
Cc1cc(N2CCOCC2)nc(NCc2ccccc2)n1	259*	120	231	122	132	5
CCOc1ccc(C(CCc2ccccc2)NC(=O)c2ccccc2OC)cc1OCC (stereo unspecified)	21	111	108	106	103	51*
COc1cc(C(=O)NNc2nc3cc4c(cc3s2)OCO4)cc(OC)c1OC	17	127	107	161*[activator]	96	32
Cc1ccn2cc(C34CC5CC(CC(C5)C3)C4)nc2c1	23	99	103	102	102	12
CC(C)[C@H](NC(=O)c1ccc(C(C)(C)C)cc1)C(=O)Nc1nnc(C2CC2)s1	6	100	85	100	96	13
Cc1nnc(-c2cnn(-c3ccccc3)c2N)n1Cc1ccncc1	13	122	106	105	100	78*
CC(C)Sc1nc2c([nH]c3ccccc32)c(=O)n1C	11	118	111	104	102	57*
O=C(c1cccs1)N1CCN(CCCc2ccccc2)CC1	263*	100	108	101	101	7
